Molecules are shown by their SMILES. Records with an inconclusive call do not appear. A call without a number means that no potency is given here. The source made the active and inactive calls. Calls follow the shape of the dose curve; as a rule, active = well fitted cell-killing curve with a large enough effect; inconclusive = small, poorly fitted or top-dose-only effect; inactive = flat fitted curve, though single readings scatter.

A short description of the experiment: NCATS anti-infectives library activity on HEK293 viability as a counter-qHTS vs the C. elegans viability qHTS (AID 1745854).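 Also: HEK293 cells exposed to compounds for 24 hr before the viability read.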 The gist of the method:
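Compound titrations (final up to 41.7 uM) were incubated with HEK293 cells for 24 hr at 37C under 5% CO2. Viable cells were quantified with CellTiter-Glo after 10 min at ambient temperature.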

With `CCCC(=O)O[C@H]1CN2CC[C@H](O)[C@@H]2[C@@H](O)[C@@H]1O`, the Potency entry is “inactive”. Then `CN(C)C/C=C/C(=O)Nc1cccc(C(OCCN2CCCCC2)c2cc3nccc(C(=O)O)c3s2)c1` (configuration not stated), with “inactive”.

For the origin of these results see PubChem BioAssay (NCATS).
